Assay results as given in PubChem BioAssay (NCATS).
Results filed as inconclusive are left out. Calls of active or inactive are those of the source. Calls follow the shape of the dose curve; as a rule, active = well fitted inhibition curve with a large enough effect; inconclusive = small, poorly fitted or top-dose-only effect; inactive = flat fitted curve, though single readings scatter.

What follows are molecules tested on CRL-7250 (assay: Cytotoxic Profiling of Annotated Libraries Using Quantitative High-Throughput Screening (AID 1296008; also: nearly all actives have a fitted effect of over 60% in size)). Details: Five cell lines viability, CellTiter-Glo ATP luminescence, 48-72 h; max response: hits give low values.
Method in brief: (§1)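 Cells exposed to compounds for 48 or 72 hr at 37 degrees Celsius. Viability read as ATP-coupled luminescence with CellTiter-Glo after 10 min at room temperature.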
% is scaled to controls: 0 for no effect and ±100 for the full control effect; potency is read from the fitted curve at half-maximal effect.

Row | Structure (SMILES) | max response | Potency
1 | COc1cc(C(N)=O)nc(-c2ccccn2)c1O | -12.9% (inactive) | 
2 | Cc1nc(C#Cc2ccnc(Cl)c2)c(C)n1-c1ccc(F)cc1 |  | 18.4 µM (active)
3 | C=C(C)C(=O)O[C@H]1[C@H]2C(=C)C(=O)O[C@@H]2C[C@@H](C)[C@@H]2O[C@@H]2C(=O)[C@](C)(O)[C@@H]1OC(=O)C(=C)C |  | 7.09 µM (active)
4 | C=CC(=O)Nc1cccc(Nc2nc(Nc3ccc(OCCOC)cc3)ncc2F)c1 |  | 5.17 µM (active)
5 | Cc1cccc(-c2[nH]ncc2-c2ccnc3ccccc23)n1 | -17.2% (inactive) | 
6 | CC1CCCC[C@H]2C(=O)C=C[C@H](O)[C@@H]2CC(=O)O1 (stereo not given in full) |  | 8.2 µM (active)
7 | O=C(Nc1cccnn1)N1CCN(c2nccc(-c3ccc(F)c(F)c3)n2)CC1 | -5.59% (inactive) | 
8 | C#CC(=O)N(c1ccc(OC)cc1OC)C(C(=O)NCC(=O)OCC)c1cccs1 (stereo not given) |  | 0.206 µM (active)
9 | Cc1[nH]c2ccc(F)cc2c1-c1nc2c3cccnc3c3ncccc3c2[nH]1 |  | 3.66 µM (active)
10 | c1ccc(-c2ccc(CNc3nc(-c4ccccn4)nnc3-c3ccccc3)cc2)cc1 |  | 5.8 µM (active)
11 | Cc1cc(C(=O)Nc2cc(Nc3ccc4c(/C=C/c5ccccn5)n[nH]c4c3)ccc2F)n(C)n1 |  | 18.4 µM (active)
12 | Cc1cc2c(F)c(Oc3ncnn4cc(OCC(C)OC(=O)C(C)N)c(C)c34)ccc2[nH]1 (stereo not given) | -5.94% (inactive) | 
13 | C=C1C(=O)O[C@@H]2C(OC(=O)/C(C)=C\C)/C(C)=C\C(=O)/C=C(\C)C[C@H](O)[C@@H]12 (stereo not given in full) |  | 10.1 µM (active)
14 | COC1CC(O[C@H]2CC[C@]3(C)C4CC[C@@]5(C)C(=O)[C@]4(CC[C@@H]3C2)CC[C@@H]5C2=CC(=O)OC2)OC(C)C1OC1OC(COC2OC(CO)C(O)C(O)C2O)C(O)C(O)C1O (stereo not given in full) |  | 1.55 µM (active)
15 | COC1CC(O[C@H]2CC[C@]3(C)C4CC[C@]5(C)C(C6=CC(=O)OC6)=CCC56OC46CC[C@@H]3C2)OC(C)C1O[C@@H]1O[C@H](CO[C@@H]2O[C@H](CO)[C@@H](O)[C@H](O)[C@H]2O)[C@@H](O)[C@H](O)[C@H]1O (stereo not given in full) |  | 1.55 µM (active)
16 | C=C1C(=O)O[C@H]2C3=C(C)CCC[C@]3(C)C(=O)C[C@@H]12 |  | 18.4 µM (active)
17 | CN1CCN(C2CCN(C(=O)Nc3cc(Oc4ccc(NC(=O)C5(C(=O)Nc6ccc(F)cc6)CC5)c(F)c4)ccn3)CC2)CC1 |  | 9.2 µM (active)

These molecules were tested on HEK293 in the same assay as above. Details: Five cell lines viability, CellTiter-Glo ATP luminescence, 48-72 h; max response: hits give low values.
Method in brief: as §1

Row | Structure (SMILES) | Potency | max response
18 | CNC(=O)[C@@H](c1ccccc1)N1CCc2cc(OC)c(OC)cc2[C@@H]1CCc1ccc(C(F)(F)F)cc1 | 16.4 µM (active) | 
19 | CC1CCC/C=C/C(=O)c2c(O)cc(O)cc2CC(=O)O1 (stereo not given) | 4.11 µM (active) | 
20 | Cc1cc2c(cc1N1C(=O)c3cccc4c(CCCO)ccc(c34)C1=O)n(C)c(=O)n2C |  | -71.7% (inactive)
21 | CCOc1cc(C(C)(C)C)ccc1C1=N[C@@](C)(c2ccc(Cl)cc2)[C@@](C)(c2ccc(Cl)cc2)N1C(=O)N1CCN(CC(=O)N2CCOCC2)CC1 | 4.17 µM (active) | 
22 | C=C1C(=O)O[C@@H]2[C@H]1CC(=O)[C@H](C)[C@@](O)(C(=O)/C=C/C)[C@H]2OC(=O)C(C)CC (stereo not given in full) | 2.86 µM (active) | 
23 | CC(C)=C1C[C@@]2(C)C(=CC1=O)CC[C@@H](OC(=O)/C(C)=C/CO)[C@@H]2C | 1.28 µM (active) | 
24 | Cc1[nH]c(/C=C2\C(=O)Nc3ccc(S(=O)(=O)N(C)c4cccc(Cl)c4)cc32)c(C)c1C(=O)N1CCN(C)CC1 | 6.51 µM (active) | 
25 | CC(C)(O)/C=C/C(=O)[C@](C)(O)[C@H]1[C@H](O)C[C@@]2(C)[C@@H]3CC=C4[C@@H](C[C@H](O[C@@H]5O[C@H](CO)[C@@H](O)[C@H](O)[C@H]5O)C(=O)C4(C)C)[C@]3(C)C(=O)C[C@]12C |  | -10.4% (inactive)
26 | O=S(=O)(Nc1cc(Cl)c(Oc2cnc3ccccc3c2)c(Cl)c1)c1ccc(Cl)cc1Cl |  | -18.7% (inactive)
27 | C[C@H](Nc1ncnc2nc[nH]c12)c1cc2cccc(Cl)c2c(=O)n1-c1ccccc1 |  | -90.1% (inactive)
28 | C=C1CC2OC(=O)C(=C)C2C(OC(=O)/C(C)=C\C)CC2(C)OC1=CC2=O (stereo not given) | 2.86 µM (active) | 
29 | Cc1cc(Nc2nc(-c3ccccc3)nc3ccccc23)n[nH]1 | 7.31 µM (active) | 
30 | Nc1ncnc2c1nc(Cl)n2C1OC2COP(=O)(O)OC2C1O (stereo not given) | 1.64 µM (active) | 
31 | CC(=O)OC(C)(C)/C=C/C(=O)[C@](C)(O)[C@H]1C(O)C[C@@]2(C)[C@@H]3CC=C4[C@@H](C=C(O[C@@H]5O[C@H](CO)[C@@H](O)[C@H](O)[C@H]5O)C(=O)C4(C)C)[C@]3(C)C(=O)C[C@]12C (stereo not given in full) |  | -18.4% (inactive)
32 | O=C1NC(=O)C(c2cnc3ccccn23)=C1c1cn2c3c(cc(F)cc13)CN(C(=O)N1CCCCC1)CC2 | 0.295 µM (active) | 
33 | Cn1nc(-c2ccc(C(F)(F)F)cc2)nc2c(=O)n(C)c(=O)nc1-2 | 6.51 µM (active) | 
34 | O=C(NO)c1cnc(N2CCN(S(=O)(=O)c3ccc4ccccc4c3)CC2)nc1 |  | -106% (inactive)
35 | Cc1noc(-c2ccc(-c3ccc(CC(=O)O)cc3)cc2)c1NC(=O)O[C@H](C)c1ccccc1Cl |  | -3.72% (inactive)
36 | CC(=O)C1=C(O)C=C2Oc3c(C(C)=O)c(O)c(C)c(O)c3[C@]2(C)C1=O |  | 0.521% (inactive)

Row | Structure (SMILES) | Potency | max response
37 | COC(=O)C1=COC(O[C@@H]2O[C@H](CO[C@@H]3O[C@H](COC(=O)/C=C\c4ccc(O)cc4)[C@@H](O)[C@H](O)[C@H]3O)[C@@H](O)[C@H](O)[C@H]2O)C2C(CO)=CCC12 (stereo not given in full) |  | -82.6% (inactive)
38 | N#Cc1ccc(O[C@@H]2c3ccccc3C[C@H]2N2CCC[C@@H](N)C2)c(Cl)c1 | 20.6 µM (active) | 
39 | COc1cc(C(N)=O)nc(-c2ccccn2)c1O |  | -3.89% (inactive)
40 | Cc1nc(C#Cc2ccnc(Cl)c2)c(C)n1-c1ccc(F)cc1 | 7.31 µM (active) | 
41 | C=C(C)C(=O)O[C@H]1[C@H]2C(=C)C(=O)O[C@@H]2C[C@@H](C)[C@@H]2O[C@@H]2C(=O)[C@](C)(O)[C@@H]1OC(=O)C(=C)C | 2.52 µM (active) | 
42 | C=CC(=O)Nc1cccc(Nc2nc(Nc3ccc(OCCOC)cc3)ncc2F)c1 | 8.2 µM (active) | 
43 | Cc1cccc(-c2[nH]ncc2-c2ccnc3ccccc23)n1 |  | -23.7% (inactive)
44 | CC1CCCC[C@H]2C(=O)C=C[C@H](O)[C@@H]2CC(=O)O1 (stereo not given in full) | 1.64 µM (active) | 
45 | O=C(Nc1cccnn1)N1CCN(c2nccc(-c3ccc(F)c(F)c3)n2)CC1 |  | -4.09% (inactive)
46 | C#CC(=O)N(c1ccc(OC)cc1OC)C(C(=O)NCC(=O)OCC)c1cccs1 (stereo not given) | 0.259 µM (active) | 
47 | Cc1[nH]c2ccc(F)cc2c1-c1nc2c3cccnc3c3ncccc3c2[nH]1 | 4.61 µM (active) | 
48 | c1ccc(-c2ccc(CNc3nc(-c4ccccn4)nnc3-c3ccccc3)cc2)cc1 | 5.17 µM (active) | 
49 | Cc1cc(C(=O)Nc2cc(Nc3ccc4c(/C=C/c5ccccn5)n[nH]c4c3)ccc2F)n(C)n1 | 11.6 µM (active) | 
50 | Cc1cc2c(F)c(Oc3ncnn4cc(OCC(C)OC(=O)C(C)N)c(C)c34)ccc2[nH]1 (stereo not given) | 6.51 µM (active) | 
51 | C=C1C(=O)O[C@@H]2C(OC(=O)/C(C)=C\C)/C(C)=C\C(=O)/C=C(\C)C[C@H](O)[C@@H]12 (stereo not given in full) | 2.55 µM (active) | 
52 | COC1CC(O[C@H]2CC[C@]3(C)C4CC[C@@]5(C)C(=O)[C@]4(CC[C@@H]3C2)CC[C@@H]5C2=CC(=O)OC2)OC(C)C1OC1OC(COC2OC(CO)C(O)C(O)C2O)C(O)C(O)C1O (stereo not given in full) | 1.23 µM (active) | 
53 | COC1CC(O[C@H]2CC[C@]3(C)C4CC[C@]5(C)C(C6=CC(=O)OC6)=CCC56OC46CC[C@@H]3C2)OC(C)C1O[C@@H]1O[C@H](CO[C@@H]2O[C@H](CO)[C@@H](O)[C@H](O)[C@H]2O)[C@@H](O)[C@H](O)[C@H]1O (stereo not given in full) | 1.74 µM (active) | 
54 | C=C1C(=O)O[C@H]2C3=C(C)CCC[C@]3(C)C(=O)C[C@@H]12 | 5.8 µM (active) | 
55 | CN1CCN(C2CCN(C(=O)Nc3cc(Oc4ccc(NC(=O)C5(C(=O)Nc6ccc(F)cc6)CC5)c(F)c4)ccn3)CC2)CC1 | 13 µM (active) | 
